Reference: PubChem BioAssay AID2669 (National Center for Advancing Translational Sciences (NCATS), 2010)
Inconclusive results are not listed. Active and inactive are the calls of the source. Calls follow the shape of the dose curve; as a rule, active = well fitted inhibition curve with a large enough effect; inconclusive = small, poorly fitted or top-dose-only effect, or effect the other way; inactive = flat fitted curve, though single readings scatter.

Experiment: qHTS Assay Multiplex Screening to Identify Dual Action Probes in a Cell Model of Huntington: Cytoprotection (Protease relase)
Conditions: PC12 HttQ103 cells, Cytotox-Glo protease release, 40 h; series mostly up to 46.1 µM
Method in brief: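 Cytotox-Glo luminescence of released protease served as the cytoprotection readout. Compounds were added alongside 100 nM final tebufenozide to PC12 cells carrying ecdysone-inducible GFP-tagged HTT exon 1 with 103 glutamines.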

Row | Structure (SMILES) | Potency
1 | Cc1cccc(-c2csc3ncnc(Sc4nnnn4C)c23)c1 | 14.1 µM (active)
2 | Cn1nnnc1Sc1ncnc2scc(-c3ccccc3[N+](=O)[O-])c12 | 20 µM (active)
3 | CC(=O)OCC1=C(C(=O)O)N2C(=O)[C@@H](NC(=O)Cc3cccs3)[C@H]2SC1 | inactive
4 | Cn1nnnc1Sc1ncnc2scc(-c3ccc([N+](=O)[O-])cc3)c12 | 8.91 µM (active)
5 | NC(=O)c1sc2nc3c(c(-c4cccs4)c2c1N)CCCCC3 | inactive
6 | O=C(c1ccccc1)c1ccc2n1CCC2C(=O)O (stereo not drawn) | 3.98 µM (active)
7 | Cc1[nH]nc2c1C(c1cccc(O)c1)C1=C(CC(C)(C)CC1=O)N2 (stereo not drawn) | inactive
8 | COc1cc(-c2nc(S(=O)(=O)c3ccc(C)cc3)c(N(C)C)o2)cc(OC)c1OC | inactive
9 | Cn1nnnc1Sc1ncnc2scc(-c3ccc(C(=O)OC(C)(C)C)cc3)c12 | 14.1 µM (active)
10 | CS(=O)(=O)c1ccc([C@H](O)[C@H](CO)NC(=O)C(Cl)Cl)cc1 | inactive
11 | O=c1c2ccccc2nnn1CSc1ncnc2ccccc12 | inactive
12 | Oc1ccc(/C=C/c2cc(O)cc(O)c2)cc1 | 2.24 µM (active)
13 | Cn1nnnc1Sc1ncnc2scc(-c3cccc([N+](=O)[O-])c3)c12 | 12.6 µM (active)
14 | COc1ccccc1-n1nnnc1S(=O)(=O)Cc1ccc(Cl)cc1 | 14.1 µM (active)
15 | C[C@]12CC[C@@H]3c4ccc(OC(=O)c5ccccc5)cc4CC[C@H]3[C@@H]1CC[C@@H]2O | inactive
16 | COc1ccc(-c2csc3ncnc(Sc4nnnn4C)c23)cc1 | 11.2 µM (active)
17 | COc1cc(Cc2cnc(N)nc2N)cc(OC)c1OC | inactive
18 | C=C(C)C(=O)OCCCCCCOc1ccc(C(=O)O)cc1 | 2.24 µM (active)
19 | Cc1ccc(-c2csc3ncnc(Sc4nnnn4C)c23)cc1 | 14.1 µM (active)
20 | Cc1ccccc1N=C(N)Nc1ccccc1C | inactive
21 | Cc1ccc(S(=O)(=O)CCc2nc3ccccc3n2CCC#N)cc1 | 25.1 µM (active)
22 | Cn1nnnc1Sc1ncnc2scc(-c3cc4ccccc4o3)c12 | 7.08 µM (active)
23 | Cn1nnnc1Sc1ncnc2scc(-c3ccc(C#N)cc3)c12 | 8.91 µM (active)
